# Measurements published in PubChem BioAssay AID1851 (National Center for Advancing Translational Sciences (NCATS), 2009).
# Screen size: about 16,000 compounds; about 4,000 (25%) were called active. About 26% were inconclusive and are not listed. The call rests on the fitted dose curve; in most records, active means well fitted curve in the direction sought with a large enough effect; inconclusive means small, poorly fitted or top-dose-only effect, or effect the other way; inactive means no such curve, though single readings can be large or run the other way. Not all results are given here.
# Biological target: Cytochrome P450 2C9 (Homo sapiens) (UniProt P11712)
# Sequence (P11712 whole entry, looked up): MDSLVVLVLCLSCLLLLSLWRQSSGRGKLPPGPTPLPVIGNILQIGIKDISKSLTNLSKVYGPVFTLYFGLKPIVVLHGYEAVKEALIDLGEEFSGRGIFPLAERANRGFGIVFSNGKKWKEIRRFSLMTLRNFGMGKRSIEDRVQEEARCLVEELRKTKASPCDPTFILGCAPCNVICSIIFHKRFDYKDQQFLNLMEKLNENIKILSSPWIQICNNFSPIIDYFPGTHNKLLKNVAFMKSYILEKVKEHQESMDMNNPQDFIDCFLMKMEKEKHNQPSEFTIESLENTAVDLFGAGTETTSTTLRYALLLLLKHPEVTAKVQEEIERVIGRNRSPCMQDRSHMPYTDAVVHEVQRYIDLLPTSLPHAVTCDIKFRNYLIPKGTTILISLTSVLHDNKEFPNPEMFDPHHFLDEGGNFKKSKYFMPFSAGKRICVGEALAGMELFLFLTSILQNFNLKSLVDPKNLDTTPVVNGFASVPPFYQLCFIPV
# Experiment: Cytochrome panel assay with activity outcomes
# Conditions: recombinant CYP, pro-luciferin dealkylation, luminescence, p450-cyp2c9; series mostly up to 57.1 µM; activity, negative = inhibition: at the top concentration
# On the % scale 0 is the no-effect control and ±100 the full control effect.
SMILES,"activity, negative = inhibition",AC50
COc1ccc(-c2nc3cnc(N(C)C)nc3n(CCc3ccccc3)c2=O)cc1,-20.6% (inactive),
C[C@H](N=C(NC#N)Nc1ccncc1)C(C)(C)C,-23.6% (inactive),
CC(=O)Nc1ccc(-c2cc(-c3ccc(NC(C)=O)cc3)nc(-c3ccccc3)n2)cc1,-11% (inactive),
CC(=O)N1CCC[C@@]2(CCN(c3ncccn3)C2)C1,10.6% (inactive),
CCN1C(=O)[C@H]2[C@H]3[C@H](O)[C@H](O)C/C(=N/O[C@@H]4O[C@@H](COC(C)=O)[C@@H](OC(C)=O)[C@@H](OC(C)=O)[C@H]4OC(C)=O)[C@H]3CC[C@@H]2C1=O,23.1% [at 11.4 µM] (inactive),
COc1cccc(-c2cncnc2N(C)Cc2ccco2)c1,-5.51% [at 2.29 µM] (inactive),
Cc1cc(Cl)ccc1Nc1sc(C(=O)c2cc3cc(Cl)ccc3o2)c(N)c1C#N,,1.26 µM (active)
CCOc1ccc(-c2cc(CCCC(=O)Nc3cc(OC)ccc3OC)no2)cc1,,2.24 µM (active)
Nc1ccc(N=Nc2c(S(=O)(=O)O)cc3ccccc3c2S(=O)(=O)O)cc1,8.14% [at 11.4 µM] (inactive),
Cc1ccc(C(=O)c2c[nH]c(C(=O)NCCCN3CCOCC3)c2)cc1,-2.52% (inactive),
O=C(Nc1ccc2c(c1)OCCO2)c1cccc2nc3ccccc3nc12,,12.6 µM (active)
COc1ccc(O[C@H]2C=C[C@@H](c3ccccc3)O[C@H]2CO/N=C2/c3cc(OC)ccc3O[C@@H](c3cccc(OC)c3)[C@H]2O)cc1,,3.16 µM (active)
O=C1C2ON(c3ccccc3)C(c3ccncc3)C2C(=O)N1c1ccccc1 (configuration not stated),,0.398 µM (active)
Cc1ccc(NC(=O)CN2CCC(NC(=O)Cc3ccccc3)CC2)cc1C,,15.8 µM (active)
O=C(Nc1ccc(Br)cc1)C1CCC(=O)N1Cc1ccccc1Cl (configuration not stated),,0.447 µM (active)
O=C(c1cc(C(F)(F)F)cc(C(F)(F)F)c1)N1CCC2(CC1)CN(Cc1ccncc1)C2,,10 µM (active)
CC1CCCN(CCCNC(=O)C2CC(=O)N(c3ccc(F)c(Cl)c3)C2)C1 (configuration not stated),17.6% (inactive),
COc1ccc(N2C(=O)NC(NC(=O)c3ccncc3)(C(F)(F)F)C2=O)cc1 (configuration not stated),,6.31 µM (active)
O=C(Nc1ccccc1)C(Cc1ccccc1)NC(=O)C12CC3CC(CC(C3)C1)C2 (configuration not stated),-27.7% (inactive),
CC(C)C(CCNC(=O)CC(Cc1ccccc1)c1ccco1)c1ccco1 (configuration not stated),,2.82 µM (active)
CCC/C=C(\CCC)C(NS(=O)(=O)c1ccc(C(F)(F)F)cc1)c1ccc(C(=O)OC)cc1 (configuration not stated),,3.16 µM (active)
NCCC(=O)O,,inactive
Cc1nc2cnc(N3CCNCC3)nc2n(-c2ccccc2)c1=O,11.8% (inactive),
O=C(CCCCn1c(=O)c2ccccc2n(CC(=O)NC2CCCC2)c1=O)NC1CCCC1,,10 µM (active)
COc1cccc(C2=NOC(C(=O)NCc3ccccc3)C2)c1 (configuration not stated),15.8% (inactive),

SMILES,"activity, negative = inhibition",AC50
Cc1cc(C)c2c(N=NN(C)C)[nH]nc2n1,-25.9% (inactive),
Cc1c(/N=C/c2ccco2)n(Cc2ccccc2)c2ccccc12,,14.1 µM (active)
CC(C)(C)OC(=O)N1CCCC1C(=O)NCCc1ccccc1 (configuration not stated),-29.8% (inactive),
CNc1ccnc(-c2ccccc2C(F)(F)F)n1,1.23% [at 2.29 µM] (inactive),
C[C@@H](C(=O)NCCc1c[nH]c2ccccc12)[C@@H]1C[C@@]1(C)[C@@H](NC(=O)OCc1ccccc1)c1ccccc1,,2.51 µM (active)
CCNc1ncc2nc(-c3cc(F)cc(F)c3)c(=O)n(-c3ccccc3)c2n1,-0.131% (inactive),
O=[N+]([O-])c1ccc(C2CCCC/C2=N\OCc2cccc(F)c2)c([N+](=O)[O-])c1 (configuration not stated),,7.94 µM (active)
Cc1nc2cnc(N(C)C)nc2n(-c2ccccc2)c1=O,6.91% (inactive),
Cn1c(=O)c2[nH]c(CSCc3ccccc3)nc2n(C)c1=O,-13.3% [at 11.4 µM] (inactive),
Cc1cccc2c(SCC(=O)NCC3CCCO3)nc(-c3ccc(F)cc3)nc12 (configuration not stated),,3.98 µM (active)
O=C(NCc1ccccc1)C(c1cccs1)N(Cc1cccs1)C(=O)c1cnccn1 (configuration not stated),,15.8 µM (active)
Oc1ccc(Cc2cc(Cl)cc(Cl)c2O)cc1Cl,,0.2 µM (active)
COc1ccccc1-c1nc(N2CCN(C)CC2)c2ccccc2n1,11.5% [at 2.29 µM] (inactive),
C[C@@H]1OC2C3=C(C(=O)[C@H]4O[C@@H]4[C@H]3O)[C@@H]1[C@H]1[C@H](C)OC=C3[C@H](O)[C@H]4O[C@H]4/C(=N\OCc4ccccc4)[C@@]321,13.2% [at 11.4 µM] (inactive),
Cc1ccccc1-c1cncnc1NC1CCNCC1,1.54% [at 2.29 µM] (inactive),
CCNc1ncc2nc(CCc3ccccc3)c(=O)n(C)c2n1,,12.6 µM (active)
CC(=O)OC[C@@H]1O[C@@H](O/N=C2/C[C@@H](O)[C@@H](O)[C@@H]3[C@@H]4C(=O)N(c5cccc(Oc6ccccc6)c5)C(=O)[C@H]4CC[C@@H]23)[C@H](OC(C)=O)[C@H](OC(C)=O)[C@@H]1OC(C)=O,20.1% [at 11.4 µM] (inactive),
COc1ccc(C(=O)NC(=S)NNC(=O)CCc2ccccc2)cc1,,2.82 µM (active)
CCSC[C@@H](N)C(=O)O,4.58% [at 11.4 µM] (inactive),
Cc1noc2ncnc(Oc3ccc4ccccc4c3)c12,,25.1 µM (active)
Cc1cnc(CNc2ncncc2-c2ccoc2)cn1,6.74% [at 2.29 µM] (inactive),
CCOC(=O)C1=C(c2ccccc2)N=c2s/c(=C\c3cccc(O)c3)c(=O)n2C1c1cccs1 (configuration not stated),-16.1% (inactive),
CCCNC(=O)OC[C@@H]1O[C@H](CCO/N=C(\C)CCN2CCCc3nc(C)c(C)cc32)C=C[C@@H]1Oc1ccc(OC)cc1,-26.6% [at 11.4 µM] (inactive),
CCCNC(=O)OC[C@H]1O[C@@H](CCO/N=C2/[C@H]3O[C@@H]3[C@@H](O)[C@H]3[C@H]2CCn2c(=O)n(-c4ccccc4)c(=O)n23)C=C[C@@H]1Oc1ccc(OC)cc1,-24.3% [at 11.4 µM] (inactive),
Cc1cccc(OC2(c3ccccc3)OC(=O)c3ccccc32)c1C (configuration not stated),,3.16 µM (active)

SMILES,"activity, negative = inhibition",AC50
O=C(Nc1ccccc1)N1CCC2(CC1)CCN(C(=O)c1ccco1)CC2,-7.61% (inactive),
C#C[C@@]1(OC(C)=O)CC[C@@H]2[C@@H]3CCC4=C[C@@H](OC(C)=O)CC[C@H]4[C@H]3CC[C@]21C,,15.8 µM (active)
CS(=O)(=O)N1CCC2(CCCN(C(=O)Nc3cccc(F)c3)C2)CC1,-5.65% (inactive),
NC(=O)c1ccc[n+](CC(=O)OCCC23CC4CC(CC(C4)C2)C3)c1,3.71% (inactive),
COc1ccccc1Cn1nnc2c(=O)[nH]c(C3CCN(C(=O)c4ccc(C)cc4)CC3)nc21,,5.62 µM (active)
CN(CCO)c1cc(Sc2nc3ccccc3s2)c2nonc2c1[N+](=O)[O-],,3.55 µM (active)
COc1ccc2nc(SCC(=O)NN)cc(C)c2c1,12.8% (inactive),
c1cncc(CNc2ncncc2-c2cccnc2)c1,4.39% [at 2.29 µM] (inactive),
C#C[C@]1(O)CC[C@@H]2[C@H]3CCC4=CCCC[C@@H]4[C@@H]3CC[C@@]21C,,10 µM (active)
CCCN1C(=O)/C(=C/c2ccc(C)s2)SC1=Nc1ccc(OC)cc1,,7.94 µM (active)
CCCSc1nnc(CSc2nc3nc(C)cc(C)n3n2)o1,-22.2% (inactive),
O=C(O)[C@@H]1CCCNC1,16.7% [at 25.6 µM] (inactive),
COc1ccc(C2c3c(ncn(CCN4CCOCC4)c3=N)Oc3ccc4ccccc4c32)cc1OC (configuration not stated),,8.91 µM (active)
CCOc1ccc(Cl)cc1CNCCNCCO,-13.4% (inactive),
COC(=O)[C@@H]1O[C@@H](SCCN)[C@@H](O)[C@H](O)[C@H]1O,15% [at 11.4 µM] (inactive),
O=C(Oc1ccccc1)N1CCC2(CC1)CN(c1ccccn1)C2,-4.7% (inactive),
CCOC(=O)c1ccc(Nc2nc(=O)c3cccnc3s2)cc1,,7.94 µM (active)
COc1ccc2cc(CCNC(=O)C3CC3)c(=O)[nH]c2c1,,inactive
CC(C)C(NC(=O)C1CCCCC1)C(=O)NC1CCN(Cc2ccccc2)CC1 (configuration not stated),7.86% (inactive),
C[n+]1cccc(CNC(=O)/C=N/O)c1,4.55% (inactive),
O=S(=O)(c1ccccc1)N1CCC2(CCN(C(c3ccccc3)c3ccccc3)CC2)CC1,,0.501 µM (active)
C[C@@H](N=C(N)N)C(=O)O,11.8% [at 11.4 µM] (inactive),
CC1=NN(c2ccccc2)C(=O)/C1=C\N1CC(C)OC(C)C1 (configuration not stated),5.6% (inactive),
Cn1c(=O)cc(SCC(=O)NCCCN2CCOCC2)c2ccc(Cl)cc21,-20.1% (inactive),
CCOC(=O)Nc1ccc2c(c1)N(C(=O)CCN1CCN(C)CC1)c1ccccc1S2,2.16% (inactive),

SMILES,"activity, negative = inhibition",AC50
N#CC1(Nc2ccc(-c3ccc(NC4(C#N)CCCC4)cc3)cc2)CCCC1,-5.08% [at 11.4 µM] (inactive),
COC(=O)c1ccccc1NC(=O)c1cc2nc(C3CC3)cc(C(F)(F)F)n2n1,,3.55 µM (active)
CC1CN(C(=S)NC(=O)c2ccc([N+](=O)[O-])cc2)CC(C)O1 (configuration not stated),,inactive
Cc1cnc(CNc2nc(-c3ccccc3C)nc3ccccc23)cn1,18.8% [at 2.29 µM] (inactive),
S=C(S)NCCCn1ccnc1,,2 µM (active)
COc1ccc(-n2c(=O)c(C)nc3cnc(N4CCOCC4)nc32)cc1,-29.2% (inactive),
CC[C@H](C)[C@@H]1O[C@]2(CC[C@@H]1C)C[C@H]1C[C@H](CC=C(C)[C@@H](O[C@@H]3C[C@H](OC)[C@H](O[C@@H]4C[C@H](OC)[C@H](O)[C@H](C)O4)[C@H](C)O3)[C@@H](C)C=CC=C3CO[C@@H]4[C@@H](O)C(C)=C[C@@H](C(=O)O1)[C@]34O)O2,-8.8% [at 25.6 µM] (inactive),
Cc1ccc(OCCOCCn2ccnc2)c(Br)c1,,0.501 µM (active)
CCC(=O)Nc1ccc(C(=O)NNC(=O)c2cccs2)cc1,11.9% (inactive),
COc1cccc(Nc2ncc3nc(-c4ccc(F)cc4)c(=O)n(C)c3n2)c1,-6.48% (inactive),
CC(C)Cn1c(C(C)C)nc([N+](=O)[O-])c1S(=O)(=O)c1ccc(F)cc1,-16.4% (inactive),
COc1ccccc1-c1nc(NC2CC2)c2ccccc2n1,5.77% [at 2.29 µM] (inactive),
Cn1cc(-c2nc3cncnc3n(C3CC3)c2=O)c2ccccc21,9.43% (inactive),
O=C(COc1ccccc1Cl)NC(=S)Nc1cccc(NC(=O)c2ccccc2Cl)c1,,0.794 µM (active)
CCNc1ncc2nc(C)c(=O)n(C)c2n1,3.22% (inactive),
CN(C)CCn1nnnc1SCC1=C(C(=O)O)N2C(=O)[C@@H](NC(=O)Cc3csc(N)n3)[C@@H]2SC1,-7.71% [at 25.6 µM] (inactive),
C=CCC(C(=O)OC)(C(=O)OC)c1ccc([N+](=O)[O-])cn1,,inactive
O=C(Nc1ccc(Cl)c(Cl)c1)N1CCC(N2CCCCC2)CC1,-11.4% (inactive),
Cc1ccccc1/C=C\C1=NCCN1,16.2% (inactive),
CCOC(=O)N/N=C1/C[C@@H](O)[C@@H](O)[C@@H]2[C@@H]3C(=O)N([C@@H](C)c4ccccc4)C(=O)[C@H]3CC[C@H]12,27.2% [at 11.4 µM] (inactive),
O=c1ccnc(SCc2ccc(Cl)cc2)[nH]1,-29.9% [at 11.4 µM] (inactive),
CC(C)(C)c1ccc(-c2nnc(SCC(=O)c3ccc4c(c3)OCCO4)o2)cc1,,3.16 µM (active)
